# Results taken from PubChem BioAssay (NCI).
# About 79,000 compounds went through this panel and 15% of them were active in at least one assay; those are over-represented in the sample as a whole. A number with no mark means an inactive call. Cut-off read from the data, not from the text of the source: active = growth inhibition above about 70%; inactive = the rest. *1 amine or outer side, *2 acyl side, *3 side chain or, on linkers, in order; H or OH if unused. Where a SMILES comes first, the peptide text is derived from it. Bridges are numbered along the chain shown (N, C = ends). [ ]: non-standard residue; d: D form. The star is where a group is joined. ξ: configuration not given here. X16 = CC(C)C(C)C(C(=O)[*:2])N(C)[*:1]; Picolinoyl(3-OH) = O=C(c1ncccc1O)*; NMePhg = CN[CH](C(=O)O)c1ccccc1; Hyp = O=C(O)[CH]1C[CH](O)CN1; Cbz = O=C(OCc1ccccc1)*; Boc = CC(C)(C)OC(=O)*; ξNva = CCCC(N)C(=O)O; Sar = CNCC(=O)O
# Assay: NCI Yeast Anticancer Drug Screen. Data for the sgs1 mgt1 strain (AID 161);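 note: 0% = growth of cultures given vehicle only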
# Conditions: S. cerevisiae sgs1 mgt1 strain, at 50.0 µM, hits give high values
# In short: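 Mutant yeast exposed to compound; growth scored against vehicle-only wells.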
row,SMILES,growth inhibition
1,O=C(O)CCCCCC1=CCCCC1,20.9%
2,O=C(N/N=C\c1cccc2c([N+](=O)[O-])cccc12)Nc1ccccc1,-21.9%
3,O=C(N/N=C/c1ccccc1)c1c(F)c(F)c(F)c(F)c1F,-32.9%
4,CCOC(=O)C(CC(C)C)NC(=O)C(Cc1ccccc1)NC(=O)CNC(=O)OC(C)(C)C (stereo not drawn) (Boc-Gly-Phe-Leu-OEt; configuration not given here),9.45%
5,Cc1cc(C)[n+](C)c2cc3ccccc3cc12,20.9%
6,CCN(CC)CCCC(C)Nc1ccnc2ccc3nn(C)nc3c12 (stereo not given),-15.2%
7,O=C(O)CSc1cc(Br)c(Br)cc1C(=O)O,-0.85%
8,Cc1ccc(S(=O)(=O)Oc2nc3nc4ccccc4nc3nc2OS(=O)(=O)c2ccc(C)cc2)cc1,3.7%
9,CC(c1ccccc1)n1cnc2c(=S)nc[nH]c21 (stereo not given),-7.55%
10,CCN(CC)CC[n+]1ccc2c(C)c3[nH]c4ccccc4c3c(C)c2c1,-4.1%
11,Cc1ccc(S(=O)(=O)c2c(N)c3nccn3c3nc4ccccc4nc23)cc1,-77.5%
12,Cc1nc2c(o1)C(=O)c1ccccc1C2=Nc1ccc(N2CCOCC2)cc1,13.2%
13,CC(C)(C)n1c(=O)[nH]c(=O)n1C(C)(C)C,-21.9%
14,NS(=O)(=O)c1ccc(C(=O)O)s1,-10.3%
15,CCOC(=O)COc1cc2c(cc1C(C)c1cc(OC)c(OC)c(OC)c1)OCO2 (stereo not given),10.3%
16,Cc1ccccc1CCOC(=O)c1cc([N+](=O)[O-])cc([N+](=O)[O-])c1,-10.9%
17,CCCCCCCC/C=C\CCCCCCCC(=O)OC,49.3%
18,CN(N=O)C(N)=NC(=O)c1ccccc1,20.9%
19,O=C(Nc1ccccc1)c1ccc2ccccc2n1,-22.1%
20,Oc1ccc(C2=NNC(c3ccc(O)cc3)=NN2)cc1,17%

row,SMILES,growth inhibition
1,COc1ccc(-c2cc(=O)c3ccc(C)nc3[nH]2)cc1,-40.4%
2,CCNC(=O)OCCN1C(=O)C2C3CCC(O3)C2C1=O (stereo not given),22.1%
3,CCCC(NC(=O)OCc1ccccc1)C(=O)NCC(=O)NCC(=O)OC (stereo not drawn) (Cbz-[ξNva]-Gly-Gly-OMe),12.2%
4,Cc1c(Cl)cccc1NC(=O)c1c(Cl)c(Cl)c(Cl)c(Cl)c1C(=O)O,8.6%
5,COc1cc(C(=O)NNC(=O)C2CCC(=O)N2Cc2ccccc2)cc(OC)c1OC (stereo not given),-18%
6,Cc1cccc(C)c1NC(=O)C(=O)CC(=O)c1sc(Nc2c(C)cccc2C)nc1C,26.2%
7,CNCC(O)(C(=O)O)C(=O)O,-32.9%
8,CC(C)CC1NC(=O)C(NC(=O)c2ncccc2O)C(C)OC(=O)C(c2ccccc2)N(C)C(=O)C(C)NC(=O)C(C(C)C(C)C)N(C)C(=O)CN(C)C(=O)C2CC(O)CN2C1=O (stereo not given) ({Picolinoyl(3-OH)}-TL[Hyp][Sar][X16]A[NMePhg]; ester 1-C; configuration not given here),19.1%
9,N#CC1=C(O)NC(O)=C(C#N)C12C(=O)Nc1ccccc12,2.05%
10,COc1ccc2c(c1)C(O)C(NCc1ccccc1)C2 (stereo not given),-0.45%
11,O=C(O)C(=O)NCc1cnccn1,-3.65%
12,O=S(=O)(O)CCc1ccccc1,-10.9%
13,CCOc1ccc(C(C)c2cc3c(cc2OC)OCO3)cc1 (stereo not given),20.8%
14,Nc1nc2[nH]c(=O)cnc2c(=O)[nH]1,-26.2%
15,CC(=O)/C(=C\c1ccc([N+](=O)[O-])o1)C(=O)CCN(C)C,63%
16,NC(N)=N/N=C/c1c(Cl)nc2sccn12,-17.5%
17,O=C(NNC(O)C(F)(F)F)c1ccccc1 (stereo not given),10.1%
18,CCOC(=O)C1CCN(S(=O)(=O)c2ccccc2)CC1,11.8%
19,CN(C)C(=S)/N=c1\ssc(=S)n1Cc1cccs1,-19.6%
20,CCOC(=N)CC(=O)Nc1ccccc1CC,11.6%
